# Measurements from the supplement of paper PMC8728848.
# The full list was thinned out, with the strongest signals kept by preference.
# B1: CD4 (Rattus norvegicus), P05540 (protein)
# chain: MCRGFSFRHLLPLLLLQLSKLLVVTQGSTSITAYKSEGESAEFSFPLNLGEESLQGELRWKAEKAPSSQSWITFSLKNQKVSVQKSTSNPKFQLSETLPLTLQIPQVSLQFAGSGNLTLTLDRGILYQEVNLVVMKVTQPDSNTLTCEVMGPTSPKMRLILKQENQEARVSRQEKVIQVQAPEAGVWQCLLSEGEEVKMDSKIQVLSKGLNSGGGSGGGTGGGDLAPQMLRELQETNAALQDVRELLRQQVKEITFLKNTVMECDACGLDRNLPPLAPLGPHPETLVKVKDAEDQLGARVGYIELDLNSGKILESFRPEERFPMMSTFKVLLCGAVLSRIDAGQEQLGRRIHYSQNDLVEYSPVTEKHLTDGMTVRELCSAAITMSDNTAANLLLTTIGGPKELTAFLHNMGDHVTRLDRWEPELNEAIPNDERDTTMPVAMATTLRKLLTGELLTLASRQQLIDWMEADKVAGPLLRSALPAGWFIADKSGAGERGSRGIIAALGPDGKPSRIVVIYTTGSQATMDERNRQIAEIGASLIKHW
# What was measured:
# Assay in all cases: glycan array binding signal (z-score within array); higher = stronger binding
# Conditions in all cases: glycan notation: IUPAC condensed, linker removed
# [1] = biological target: Fuc(a1-2)Gal(b1-4)Glc
# Summary of the method: (§1)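 Arrays were curated from the Consortium for Functional Glycomics database, 3228 in total, and kept only where the protein sequence was available. Binding is expressed as a within-array Z-score. This score was averaged across arrays of the same protein sequence at different concentrations or buffers and across linkers, and negative values can be read as non-binding.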
# [2] = biological target: Fuc(a1-2)Gal(b1-4)GlcNAc(b1-2)[Fuc(a1-2)Gal(b1-4)GlcNAc(b1-4)]Man(a1-3)[Fuc(a1-2)Gal(b1-4)GlcNAc(b1-2)Man(a1-6)]Man(b1-4)GlcNAc(b1-4)GlcNAc
# Summary of the method: as §1
# [3] = biological target: Fuc(a1-2)Gal(b1-4)GlcNAc(b1-3)[Fuc(a1-2)Gal(b1-4)GlcNAc(b1-6)]GalNAc
# Summary of the method: as §1
# [4] = biological target: Fuc(a1-2)[Gal(a1-3)]Gal(b1-4)[Fuc(a1-3)]Glc
# Summary of the method: as §1
# [5] = biological target: Fuc(a1-2)[Gal(a1-3)]Gal(b1-4)[Fuc(a1-3)]GlcNAc(b1-3)GalNAc
# Summary of the method: as §1
# [6] = biological target: Fuc(a1-2)[Gal(a1-4)]Gal(b1-4)GlcNAc
# Summary of the method: as §1
# [7] = biological target: Fuc(a1-2)[GalNAc(a1-3)]Gal
# Summary of the method: as §1
# [8] = biological target: Fuc(a1-2)[GalNAc(a1-3)]Gal(b1-3)GlcNAc(b1-3)GalNAc
# Summary of the method: as §1
# [9] = biological target: Fuc(a1-2)[GalNAc(a1-3)]Gal(b1-4)GlcNAc
# Summary of the method: as §1
# [10] = biological target: Fuc(a1-2)[GalNAc(a1-3)]Gal(b1-4)GlcNAc(b1-3)Gal(b1-4)GlcNAc(b1-3)Gal(b1-4)GlcNAc
# Summary of the method: as §1
# [11] = biological target: Fuc(a1-2)[GalNAc(a1-3)]Gal(b1-4)GlcNAc(b1-3)GalNAc
# Summary of the method: as §1
# [12] = biological target: Fuc(a1-2)[GalNAc(a1-3)]Gal(b1-4)[Fuc(a1-3)]GlcNAc
# Summary of the method: as §1
# [13] = biological target: Fuc(a1-3)GlcNAc
# Summary of the method: as §1
# [14] = biological target: Fuc(a1-3)[Gal(b1-4)]GlcNAc(b1-6)GalNAc
# Summary of the method: as §1
# [15] = biological target: Fuc(a1-3)[Gal3S(b1-4)]GlcNAc
# Summary of the method: as §1
# [16] = biological target: Gal(a1-4)Gal(b1-4)GlcNAc(b1-3)Gal(b1-4)Glc
# Summary of the method: as §1
# [17] = biological target: Gal(b1-3)GlcNAc(b1-3)GalNAc
# Summary of the method: as §1
# [18] = biological target: Gal(b1-3)GlcNAc(b1-6)Gal(b1-4)GlcNAc
# Summary of the method: as §1
# [19] = biological target: Gal(b1-3)[Fuc(a1-4)]GlcNAc(b1-3)Gal(b1-4)GlcNAc
# Summary of the method: as §1
# [20] = biological target: Gal(b1-3)[Neu5Ac(a2-6)]GalNAc
# Summary of the method: as §1
# [21] = biological target: Gal(b1-4)GlcNAc(b1-3)Gal(b1-3)GalNAc
# Summary of the method: as §1
# [22] = biological target: Gal(b1-4)GlcNAc(b1-3)Gal(b1-4)GlcNAc(b1-2)Man(a1-3)[Gal(b1-4)GlcNAc(b1-3)Gal(b1-4)GlcNAc(b1-2)Man(a1-6)]Man(b1-4)GlcNAc(b1-4)[Fuc(a1-6)]GlcNAc
# Summary of the method: as §1
# [23] = biological target: Gal(b1-4)GlcNAc(b1-3)Gal(b1-4)GlcNAc(b1-2)[Gal(b1-4)GlcNAc(b1-3)Gal(b1-4)GlcNAc(b1-6)]Man(a1-6)[Gal(b1-4)GlcNAc(b1-3)Gal(b1-4)GlcNAc(b1-2)Man(a1-3)]Man(b1-4)GlcNAc(b1-4)GlcNAc
# Summary of the method: as §1
# [24] = biological target: Gal(b1-4)GlcNAc(b1-3)Gal(b1-4)GlcNAc(b1-3)Gal(b1-4)GlcNAc(b1-3)Gal(b1-4)GlcNAc(b1-2)Man(a1-3)[Gal(b1-4)GlcNAc(b1-3)Gal(b1-4)GlcNAc(b1-3)Gal(b1-4)GlcNAc(b1-3)Gal(b1-4)GlcNAc(b1-2)Man(a1-6)]Man(b1-4)GlcNAc(b1-4)[Fuc(a1-6)]GlcNAc
# Summary of the method: as §1
# [25] = biological target: Gal(b1-4)GlcNAc(b1-3)Gal(b1-4)GlcNAc(b1-3)Gal(b1-4)GlcNAc(b1-3)Gal(b1-4)GlcNAc(b1-3)Gal(b1-4)GlcNAc(b1-2)Man(a1-3)[Gal(b1-4)GlcNAc(b1-3)Gal(b1-4)GlcNAc(b1-3)Gal(b1-4)GlcNAc(b1-3)Gal(b1-4)GlcNAc(b1-3)Gal(b1-4)GlcNAc(b1-2)Man(a1-6)]Man(b1-4)GlcNAc(b1-4)[Fuc(a1-6)]GlcNAc
# Summary of the method: as §1
# [26] = biological target: Gal(b1-4)GlcNAc(b1-6)[Gal(b1-3)]GalNAc
# Summary of the method: as §1
# [27] = biological target: Gal3S(b1-3)GlcNAc
# Summary of the method: as §1
# [28] = biological target: Gal3S(b1-4)[Fuc(a1-3)]Glc6S
# Summary of the method: as §1
# [29] = biological target: Gal3S6S(b1-4)GlcNAc
# Summary of the method: as §1
# [30] = biological target: GlcNAc(b1-3)Gal(b1-4)GlcNAc(b1-3)Gal(b1-4)GlcNAc(b1-3)Gal(b1-4)GlcNAc(b1-3)Gal(b1-4)GlcNAc(b1-2)Man(a1-3)[GlcNAc(b1-3)Gal(b1-4)GlcNAc(b1-3)Gal(b1-4)GlcNAc(b1-3)Gal(b1-4)GlcNAc(b1-3)Gal(b1-4)GlcNAc(b1-2)Man(a1-6)]Man(b1-4)GlcNAc(b1-4)[Fuc(a1-6)]GlcNAc
# Summary of the method: as §1
# [31] = biological target: GlcNAc(b1-3)Gal(b1-4)GlcNAc(b1-6)[Gal(b1-3)]GalNAc
# Summary of the method: as §1
# [32] = biological target: GlcNAc(b1-3)[GlcNAc(b1-6)]GalNAc
# Summary of the method: as §1
# [33] = biological target: Kdn(a2-6)Gal(b1-4)GlcNAc
# Summary of the method: as §1
# [34] = biological target: Man(a1-2)Man(a1-3)[Man(a1-2)Man(a1-6)]Man
# Summary of the method: as §1
# [35] = biological target: Man(a1-2)Man(a1-6)[Man(a1-3)]Man(a1-6)[Man(a1-2)Man(a1-2)Man(a1-3)]Man
# Summary of the method: as §1
# [36] = biological target: Neu5Ac(a2-3)Gal(b1-3)GlcNAc(b1-3)Gal(b1-3)GlcNAc
# Summary of the method: as §1
# [37] = biological target: Neu5Ac(a2-3)Gal(b1-3)GlcNAc(b1-3)GalNAc
# Summary of the method: as §1
# [38] = biological target: Neu5Ac(a2-3)Gal(b1-3)GlcNAc(b1-4)Gal(b1-4)Glc
# Summary of the method: as §1
# [39] = biological target: Neu5Ac(a2-3)Gal(b1-4)GlcNAc(b1-3)Gal(b1-4)GlcNAc
# Summary of the method: as §1
# [40] = biological target: Neu5Ac(a2-3)Gal(b1-4)GlcNAc(b1-3)Gal(b1-4)GlcNAc(b1-3)Gal(b1-4)GlcNAc(b1-2)Man(a1-3)[Neu5Ac(a2-3)Gal(b1-4)GlcNAc(b1-3)Gal(b1-4)GlcNAc(b1-3)Gal(b1-4)GlcNAc(b1-2)Man(a1-6)]GalNAc
# Summary of the method: as §1
# [41] = biological target: Neu5Ac(a2-3)Gal(b1-4)[Fuc(a1-3)]GlcNAc(b1-3)GalNAc
# Summary of the method: as §1
# [42] = biological target: Neu5Ac(a2-6)Gal(b1-4)GlcNAc(b1-2)Man(a1-3)Man(b1-4)GlcNAc(b1-4)GlcNAc
# Summary of the method: as §1
# [43] = biological target: Neu5Ac(a2-6)Gal(b1-4)GlcNAc(b1-2)[Neu5Ac(a2-6)Gal(b1-4)GlcNAc(b1-6)]Man(a1-6)[Neu5Ac(a2-6)Gal(b1-4)GlcNAc(b1-2)Man(a1-3)][GlcNAc(b1-4)]Man(b1-4)GlcNAc(b1-4)GlcNAc
# Summary of the method: as §1
# [44] = biological target: Neu5Ac(a2-6)GalNAc
# Summary of the method: as §1
# [45] = biological target: Neu5Ac(a2-8)Neu5Ac(a2-3)Gal(b1-4)Glc
# Summary of the method: as §1
# [46] = biological target: Neu5Ac(a2-8)Neu5Ac(a2-3)Gal(b1-4)GlcNAc
# Summary of the method: as §1
# [47] = biological target: Neu5Ac(a2-8)Neu5Ac(a2-8)Neu5Ac(a2-3)[Gal(b1-3)GalNAc(b1-4)]Gal(b1-4)Glc
# Summary of the method: as §1
# [48] = biological target: Neu5Ac9Ac(a2-6)Gal(b1-4)GlcNAc
# Summary of the method: as §1
# [49] = biological target: Neu5Gc(a2-8)Neu5Ac(a2-3)Gal(b1-4)GlcNAc
# Summary of the method: as §1
binder,measurement,setting,value
B1,glycan array binding signal (z-score),[1],1.27
same,glycan array binding signal (z-score),[2],1.76
same,glycan array binding signal (z-score),[3],-0.242
same,glycan array binding signal (z-score),[4],0.448
same,glycan array binding signal (z-score),[5],-0.228
same,glycan array binding signal (z-score),[6],1.9
same,glycan array binding signal (z-score),[7],-0.738
same,glycan array binding signal (z-score),[8],2.41
same,glycan array binding signal (z-score),[9],-0.98
same,glycan array binding signal (z-score),[10],3.72
same,glycan array binding signal (z-score),[11],-0.665
same,glycan array binding signal (z-score),[12],2.67
same,glycan array binding signal (z-score),[13],-1.59
same,glycan array binding signal (z-score),[14],0.46
same,glycan array binding signal (z-score),[15],-0.413
same,glycan array binding signal (z-score),[16],3.31
same,glycan array binding signal (z-score),[17],0.109
same,glycan array binding signal (z-score),[18],-1.04
same,glycan array binding signal (z-score),[19],-0.072
same,glycan array binding signal (z-score),[20],-1.09
same,glycan array binding signal (z-score),[21],3.12
same,glycan array binding signal (z-score),[22],2.88
same,glycan array binding signal (z-score),[23],2.6
same,glycan array binding signal (z-score),[24],2.6
same,glycan array binding signal (z-score),[25],2.8
same,glycan array binding signal (z-score),[26],-1.17
same,glycan array binding signal (z-score),[27],-0.868
same,glycan array binding signal (z-score),[28],3.99
same,glycan array binding signal (z-score),[29],-0.623
same,glycan array binding signal (z-score),[30],-0.266
same,glycan array binding signal (z-score),[31],-0.267
same,glycan array binding signal (z-score),[32],-0.65
same,glycan array binding signal (z-score),[33],-1.16
same,glycan array binding signal (z-score),[34],-0.568
same,glycan array binding signal (z-score),[35],1.05
same,glycan array binding signal (z-score),[36],0.207
same,glycan array binding signal (z-score),[37],-0.719
same,glycan array binding signal (z-score),[38],-1.28
same,glycan array binding signal (z-score),[39],-1.14
same,glycan array binding signal (z-score),[40],3.17
same,glycan array binding signal (z-score),[41],2.77
same,glycan array binding signal (z-score),[42],0.03
same,glycan array binding signal (z-score),[43],-1.55
same,glycan array binding signal (z-score),[44],-0.467
same,glycan array binding signal (z-score),[45],-0.183
same,glycan array binding signal (z-score),[46],0.265
same,glycan array binding signal (z-score),[47],0.105
same,glycan array binding signal (z-score),[48],0.028
same,glycan array binding signal (z-score),[49],-0.129
